Assay results: paper PMC11062922 (Nature Chemical Biology, 2023)
Read-outs that look alike come from different tables or passages of the source.

How the values were obtained:
Set-up in all cases: species or system human, MV4-11 + K-562 + COLO205 + SK-N-BE2 + OVCAR-8
PIK3CG = conditions: read-out: apparent Kd, compound concentrations: 100 nM and 1000 nM (sheet 'Samples'), n = 1
MAPK10 = conditions: read-out: apparent Kd, n = 1
MAPK11 = conditions: read-out: apparent Kd, n = 1
SYK = conditions: read-out: apparent Kd, n = 1
BMPR1A = conditions: read-out: apparent Kd, compound concentrations: 100 nM and 1000 nM (sheet 'Samples'), n = 1
ERBB3 = conditions: read-out: apparent Kd, compound concentrations: 100 nM and 1000 nM (sheet 'Samples'), n = 1
NUAK1 = conditions: read-out: apparent Kd, compound concentrations: 100 nM and 1000 nM (sheet 'Samples'), n = 1
ERCC2 = conditions: read-out: apparent Kd, n = 1
AURKA = conditions: read-out: apparent Kd, n = 1
CDK7 = conditions: read-out: apparent Kd, n = 1
EPHB3 = conditions: read-out: apparent Kd; compound concentrations: 100 nM and 1000 nM (sheet 'Samples'), CATDS: 9.3855974911044807E-3; n = 1
PKN3 = conditions: read-out: apparent Kd, n = 1
PRKAG1 = conditions: read-out: apparent Kd, compound concentrations: 100 nM and 1000 nM (sheet 'Samples'), n = 1
STK10 = conditions: read-out: apparent Kd; compound concentrations: 100 nM and 1000 nM (sheet 'Samples'), CATDS: 8.8435588705339796E-3; n = 1
SIK3 = conditions: read-out: apparent Kd; compound concentrations: 100 nM and 1000 nM (sheet 'Samples'), CATDS: 4.52892719114492E-2; n = 1
MAP2K2 = conditions: read-out: apparent Kd; compound concentrations: 100 nM and 1000 nM (sheet 'Samples'), CATDS: 3.1784212717953002E-2; n = 1
PIM2 = conditions: read-out: apparent Kd; compound concentrations: 100 nM and 1000 nM (sheet 'Samples'), CATDS: 0.11675722362862; n = 1
LIMK1 = conditions: read-out: apparent Kd, compound concentrations: 100 nM and 1000 nM (sheet 'Samples'), n = 1
PIK3CD = conditions: read-out: apparent Kd; compound concentrations: 100 nM and 1000 nM (sheet 'Samples'), CATDS: 0.10575353255485199; n = 1
[1] = compound concentrations:100 nM and 1000 nM (sheet 'Samples')

Question: How did the potency estimated from few doses (PIK3CG; CATDS: 8.0370856047911096E-2) turn out when `CNC1=NC(=O)/C(=C/c2ccc3ncccc3c2)S1` [RO4595949-000] was run?
Answer: 401 nM

Question: With `Cc1cccc(-c2cc(-c3c[nH]nc3-c3ccccn3)ccn2)c1` [GW679395X] as the compound, how does the potency estimated from few doses (MAPK10; [1]) read?
Answer: 1730 nM

Question: What about the potency estimated from few doses (MAPK11; [1]) of the same compound?
Answer: 1350 nM

Question: What about the potency estimated from few doses (SYK; [1]) of the same compound?
Answer: 2310 nM

Question: `COc1cccc(-n2ncc3c(N/N=C/c4ccc(C(=O)NCCN(C)C)cc4)ncnc32)c1.Cl` [GW784307A] was tested. Which potency estimated from few doses (BMPR1A; CATDS: 4.33451441122037E-2) did it give?
Answer: 353 nM

Question: What about the potency estimated from few doses (ERBB3; CATDS: 3.16220170710034E-2) of the same compound?
Answer: 874 nM

Question: For `Cc1cccc(Nc2nc(NCCN)ncc2C(N)=O)c1` [GSK1292139B], which potency estimated from few doses (NUAK1; CATDS: 0.100745572773025) is on record?
Answer: 611 nM

Question: And the potency estimated from few doses (SYK; compound concentrations: 100 nM and 1000 nM (sheet 'Samples'), CATDS: 7.0539324655896005E-2)?
Answer: 1500 nM

Question: `Cl.O=C1N=C(NCc2ccccn2)S/C1=C\c1ccc2ncccc2c1` [RO4874953-001] was tested. Which potency estimated from few doses (ERCC2; compound concentrations: 100 nM and 1000 nM (sheet 'Samples'), CATDS: 7.2588346323970404E-2) did it give?
Answer: 1850 nM

Question: What does the source list for `O=C1N=C(NCc2cccs2)SC1Cc1ccc2ncccc2c1` (centres unmarked) [RO4629078-000]?
Answer: potency estimated from few doses (AURKA; compound concentrations: 100 nM and 1000 nM (sheet 'Samples'), CATDS: 9.8241479768662494E-3): 700 nM; potency estimated from few doses (CDK7; compound concentrations: 100 nM and 1000 nM (sheet 'Samples'), CATDS: 2.7171532019021599E-2): 112 nM; potency estimated from few doses (EPHB3): 790 nM; potency estimated from few doses (ERCC2; compound concentrations: 100 nM and 1000 nM (sheet 'Samples'), CATDS: 9.4373206529466905E-3): 778 nM; potency estimated from few doses (NUAK1; CATDS: 9.4682639487438207E-3): 771 nM; potency estimated from few doses (PKN3; compound concentrations: 100 nM and 1000 nM (sheet 'Samples'), CATDS: 1.04428727598351E-2): 602 nM; potency estimated from few doses (PRKAG1; CATDS: 1.42415287056141E-2): 314 nM; potency estimated from few doses (STK10): 935 nM

Question: With `COc1cc(Nc2ccnc3cc(-c4ccncc4)ccc23)cc(OC)c1OC.Cl` [GW494610A] as the compound, how does the potency estimated from few doses (BMPR1A; CATDS: 3.04170421320503E-2) read?
Answer: 486 nM

Question: And the potency estimated from few doses (MAPK11; compound concentrations: 100 nM and 1000 nM (sheet 'Samples'), CATDS: 2.2230478875047501E-2)?
Answer: 1610 nM

Question: What about the potency estimated from few doses (PKN3; compound concentrations: 100 nM and 1000 nM (sheet 'Samples'), CATDS: 0.111672357015452) of the same compound?
Answer: 24.1 nM

Question: And the potency estimated from few doses (SIK3)?
Answer: 160 nM

Question: For `CCn1cc(-c2ccnc3[nH]c(-c4cccc(CN(C)C)c4)cc23)c(-c2ccc(NC(=O)N(C)C)cc2)n1` [GSK1070916], which potency estimated from few doses (AURKA; [1]) is on record?
Answer: 197 nM

Question: How did the potency estimated from few doses (ERBB3; CATDS: 0.18333833775407599) turn out when `COc1cccc(-n2cnc3c(N/N=C/c4ccncc4)ncnc32)c1` [GW813360X] was run?
Answer: 961 nM

Question: With `CN1CCN(Cc2ccc(-c3ccc4c(Nc5ccc(Oc6ccccn6)cc5)ccnc4c3)o2)CC1` [GW567140X] as the compound, how does the potency estimated from few doses (MAP2K2) read?
Answer: 2090 nM

Question: For `CC(=O)c1c(-c2ccncc2)[nH]c(-c2ccncc2)c1C` [GW493036X], which potency estimated from few doses (PKN3; [1]) is on record?
Answer: 1070 nM

Question: How did the potency estimated from few doses (ERBB3; CATDS: 4.9978680002658399E-2) turn out when `COc1cc2nccc(Nc3ccc(Oc4ccccc4)cc3)c2cc1OC.Cl` [GI261656A] was run?
Answer: 623 nM

Question: `Cl.Cn1c(=O)c(Cc2ccc(F)cc2F)cc2cnc(NC3CCOCC3)nc21` [RO3308757-001] was tested. Which potency estimated from few doses (CDK7; [1]) did it give?
Answer: 331 nM

Question: And the potency estimated from few doses (ERCC2; [1])?
Answer: 239 nM

Question: What about the potency estimated from few doses (MAPK10; [1]) of the same compound?
Answer: 886 nM

Question: Which potency estimated from few doses (PIM2) does the source give for `COc1ccc(-c2nc3n(c2-c2ccncc2)CCC3)cc1.COc1ccc(-c2nc3n(c2-c2ccncc2)CCC3)cc1.O=S(=O)(O)O.O=S(=O)(O)O` [SKF-104493-B2] here?
Answer: 1570 nM

Question: What about the potency estimated from few doses (PKN3; compound concentrations: 100 nM and 1000 nM (sheet 'Samples'), CATDS: 0.15312963325727599) of the same compound?
Answer: 911 nM

Question: Which potency estimated from few doses (LIMK1; CATDS: 8.9017548853229503E-2) does the source give for `CC(=O)N1CCN(c2ccc(Nc3nccc(-c4sc(C(C)C)nc4-c4cccc(NS(=O)(=O)c5cccc(Cl)c5)c4)n3)cn2)CC1` [GSK1660437A] here?
Answer: 288 nM

Question: With `O=S(=O)(CCOCc1ccc(-c2ccc3ncnc(Nc4ccc(OCc5cccc(F)c5)c(Cl)c4)c3c2)o1)c1ccccc1` [GW615311X] as the compound, how does the potency estimated from few doses (AURKA; compound concentrations: 100 nM and 1000 nM (sheet 'Samples'), CATDS: 3.2222679542607199E-2) read?
Answer: 1020 nM

Question: And the potency estimated from few doses (LIMK1; CATDS: 2.6639361665983699E-2)?
Answer: 1500 nM

Question: What about the potency estimated from few doses (MAPK10; compound concentrations: 100 nM and 1000 nM (sheet 'Samples'), CATDS: 3.14341615066977E-2) of the same compound?
Answer: 1070 nM

Question: And the potency estimated from few doses (MAPK11; compound concentrations: 100 nM and 1000 nM (sheet 'Samples'), CATDS: 2.56124612703456E-2)?
Answer: 1650 nM

Question: And the potency estimated from few doses (PIK3CD)?
Answer: 176 nM

Question: And the potency estimated from few doses (PIK3CG; CATDS: 3.2678630734210498E-2)?
Answer: 992 nM

Question: What about the potency estimated from few doses (PKN3; compound concentrations: 100 nM and 1000 nM (sheet 'Samples'), CATDS: 2.28065209428794E-2) of the same compound?
Answer: 2200 nM

Question: And the potency estimated from few doses (PRKAG1; CATDS: 2.7047929037046701E-2)?
Answer: 1450 nM

Question: And the potency estimated from few doses (SYK; compound concentrations: 100 nM and 1000 nM (sheet 'Samples'), CATDS: 2.2434221169995199E-2)?
Answer: 2300 nM
